Compounds with a hit are over-represented: about 2.2% of the library has one in this group of screens.
CF NFkB block = blocks PAF-induced NF-kB reporter in cystic fibrosis cells | 0.86% of 360,000 active | AID 588850 | inhibition, % at 5 µM | KKLEB NF-kB-GFP reporter, GFP fluorescence overnight;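 active means at least 50% inhibition at 5 µM, scaled per plate between neutral and stimulator controls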;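 further: PAF is a Pseudomonas aeruginosa culture filtrate used as stimulus; plate controls were PAF-stimulated DMSO wells for no effect and unstimulated DMSO wells for full effect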
hiPSC survival = hiPSC single-cell survival enhancement; survival enhancement, % at 20 µM; ATPlite luminescence; 100% = ROCK inhibitor wells, 0% = DMSO; 0.044% of 360,000 active; in the data active means survival enhancement above about 18%;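 further: cells exposed to compounds for 16 hours before the ATP read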
KKLEB tox = CF airway cell cytotoxicity counter-screen; KKLEB CF airway cells viability, ATPlite luminescence, overnight; stronger effect = lower value; cells stimulated with P. aeruginosa culture filtrate; activity change (cytotoxicity), % at 5 µM; 0.36% of 360,000 active; AID 602141;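 active means corrected activity change at or below -50% at 5 µM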
PPC-1+TRAIL kill = PPC-1 cancer cell killing with TRAIL present; PPC-1 cells + TRAIL, ATPLite viability luminescence; AID 1443; cell killing (% activity), % at 4 µM or 5 µM; 0.41% of 220,000 active;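 active means cell killing above 50% in the first pass at 4 µM, then a duplicate retest at 5 µM averaging 50% or more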;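 further: plate controls were cells with TRAIL plus DMSO for no effect and medium-only wells lacking cells for full effect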
C8 TRAIL sens = caspase-8 TRAIL sensitization | inhibition (viability loss, TRAIL sensitization), % at 10 µM | 1% of 360,000 active | AID 624354 | NB7+C8 cells + TRAIL, ATPlite viability luminescence;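 active means compounds causing at least 50% loss of cell viability in the single-dose screen, relative to plate controls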
HIF-2a inh = blocks HIF-2a reporter activity; AID 624352; 0.72% of 360,000 active; 786-0 RCC cells HIF-2a reporter, luciferase luminescence, overnight; inhibition, % at 18.8 µM;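 active means inhibition of the luminescence signal of 40% or more relative to plate controls, in a single-dose primary screen at 18.75 µM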
Mdm2 MdmX conf = confirmation of inhibitors of human Mdm2/MdmX interaction, set 2; shares compounds with HIF-2a inh; SaOS-2 split-luciferase Mdm2/MdmX complementation, luminescence; inhibition, % at 8 µM; 99% of 740 active;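 active means mean inhibition of the luminescence signal across two replicates at or above 26 percent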
Target sequence (O15151 whole entry, looked up): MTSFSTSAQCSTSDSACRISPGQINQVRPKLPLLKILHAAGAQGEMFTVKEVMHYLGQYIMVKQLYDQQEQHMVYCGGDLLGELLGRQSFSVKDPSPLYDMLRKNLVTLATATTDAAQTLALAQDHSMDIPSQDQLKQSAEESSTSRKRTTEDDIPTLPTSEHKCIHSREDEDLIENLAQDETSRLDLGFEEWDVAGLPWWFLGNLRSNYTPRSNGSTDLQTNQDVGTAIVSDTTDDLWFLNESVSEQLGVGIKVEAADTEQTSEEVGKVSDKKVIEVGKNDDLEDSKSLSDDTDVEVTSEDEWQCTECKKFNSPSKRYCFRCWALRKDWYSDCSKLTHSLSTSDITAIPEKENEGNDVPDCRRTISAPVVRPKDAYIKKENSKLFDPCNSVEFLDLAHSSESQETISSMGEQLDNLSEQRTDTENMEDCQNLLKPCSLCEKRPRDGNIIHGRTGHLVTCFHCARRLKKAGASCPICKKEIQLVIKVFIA
Target sequence (Q00987 whole entry, looked up): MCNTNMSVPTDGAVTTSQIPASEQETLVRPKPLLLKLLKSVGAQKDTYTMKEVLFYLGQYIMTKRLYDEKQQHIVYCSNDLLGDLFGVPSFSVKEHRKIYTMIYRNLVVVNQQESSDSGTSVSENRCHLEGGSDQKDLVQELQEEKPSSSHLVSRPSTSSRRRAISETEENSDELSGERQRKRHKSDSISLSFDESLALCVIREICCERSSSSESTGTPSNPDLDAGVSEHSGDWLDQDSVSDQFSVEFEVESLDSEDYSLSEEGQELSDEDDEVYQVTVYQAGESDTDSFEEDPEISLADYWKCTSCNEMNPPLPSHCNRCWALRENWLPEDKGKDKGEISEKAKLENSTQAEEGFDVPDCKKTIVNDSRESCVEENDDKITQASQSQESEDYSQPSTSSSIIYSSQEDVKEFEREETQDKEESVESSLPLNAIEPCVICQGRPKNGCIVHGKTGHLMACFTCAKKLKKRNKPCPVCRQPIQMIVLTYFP
HIF-2a conf = HIF-2a inhibition, single concentration confirmation. shares compounds with HIF-2a inh. 786-0 RCC cells, HIF-2a luciferase reporter luminescence, overnight. inhibition, % at 18.8 µM. 56% of 1,800 active;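 active means mean inhibition across four replicates of at least 40 percent at the single tested concentration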
HIF-1a counter = counter-screen for HIF-2a inhibitors: HIF-1a inhibition in MiaPaCa-2 cells | shares compounds with HIF-2a inh | MiaPaCa-2 HIF-1a luciferase reporter, desferoxamine, overnight | inhibition, % at 18.8 µM | 72% of 1,800 active | AID 651589;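 active means mean inhibition of the reporter signal across four replicates at the single tested dose of 50% or more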
Numbers without * were called inactive; . = not tested or not shown.

SMILES	CF NFkB block	hiPSC survival	KKLEB tox	PPC-1+TRAIL kill	C8 TRAIL sens	HIF-2a inh	HIF-2a conf	HIF-1a counter	others
COc1cc(NCCCC(C)N)c2ncccc2c1 (configuration not stated)	-12.2	-4.4	-9.7	.	17.8	83.8*	18.9	90.1*
Cc1ccccc1-n1nnnc1SCC(N)=O	-8.0	3.2	8.6	6.8	3.1	9.5	.	.
O=C(OCC(=O)N1CCCCCC1)c1ccc[nH]c1=O	-20.4	-0.6	8.7	.	-8.8	3.4	.	.
CN(C)c1nc(C=C(C#N)C#N)c(Cl)n1-c1ccc(F)cc1	85.6*	-3.7	-96.4*	7.3	-18.8	91.2*	92.3*	92.1*
O=C(NCc1cccnc1)/C(=C\c1ccc(-c2ccc(Cl)c(Cl)c2)o1)S(=O)(=O)c1ccccc1	98.6*	-4.4	-98.2*	27.0	93.4*	97.1*	98.7*	106.2*
O=C(/C=C/c1ccc2c(c1)OCO2)Nc1ccc(Cl)cn1	4.3	-4.6	-18.2	19.1	30.8	-235.2	.	.
CSc1ccccc1C(=O)N1CCC(n2nccc2NC(=O)C(C)(C)C)CC1	-14.6	0.0	19.8	.	-22.9	-2.0	.	.
CCOC(=O)C(C(=O)OCC)C(C(=O)OCC)N1CCOCC1 (configuration not stated)	28.6	-1.9	-4.9	12.6	19.8	90.0*	97.8*	107.0*
COc1ccc(C(=O)c2cnc3ccccc3c2-c2ccccc2)cc1	45.6	4.6	-20.8	1.2	30.0	18.4	.	.
O=C(O)CSCC(=O)Nc1ccc(C2CCCCC2)cc1	2.5	-2.7	3.2	22.1	2.1	81.2*	95.1*	93.5*
CC#CC[N+](C)(C)CCCCCCCCCCCC	32.9	-2.1	-45.2	46.6	40.0	51.8*	38.7	71.8*
CC(=O)Nc1ccc(C2=CC(=O)C[C@H](c3ccc4c(c3)OCO4)C2)cc1	10.0	-3.0	0.8	.	-16.2	-13.1	.	.
COC(=O)[C@@]1(Cc2ccc(OC)cc2)[C@@H]2C(=CC(=O)[C@H]2CC(=O)C(=O)N2CCCC2)CN1C(=O)c1ccccc1	28.0	-5.1	-4.8	3.3	17.1	77.2*	69.3*	84.5*
COc1ccc(N(C)S(=O)(=O)c2ccc(Cl)c(C(=O)NNC(=O)c3ccccc3O)c2)cc1	-23.8	0.6	6.4	.	5.5	7.6	.	.
O=C(Nc1ccc(S(=O)(=O)N2CCOCC2)cc1)c1ccc([N+](=O)[O-])o1	78.0*	-0.5	-4.0	36.4	27.6	66.7*	35.9	77.9*
CCn1c(SCC(=O)Nc2ccc(C(C)=O)cc2)nc2c([nH]c3ccccc32)c1=O	-2.8	0.0	-5.8	.	30.6	-17.6	.	.
CC(C)C(=O)N1CCN(c2ccccc2NC(=O)c2cc([N+](=O)[O-])ccc2N2CCOCC2)CC1	-17.3	-0.3	-6.0	-1.5	10.4	22.2	.	.
COc1c(C)cc(C(=O)C2CCCN(S(=O)(=O)N(C)C)C2)cc1C (configuration not stated)	5.2	-0.1	8.5	.	-26.1	10.4	.	.
Cc1ccccc1OCC(=O)NNC(=O)c1ccoc1C	-10.2	0.3	-4.0	.	1.6	-9.5	.	.
COc1ccccc1C(C[N+](=O)[O-])c1c(N)n(C)c(=O)n(C)c1=O (configuration not stated)	47.8	-0.8	-8.6	10.1	3.5	73.7*	55.7*	-2.7
O=C(CSc1n[nH]c(-c2ccncc2)n1)Nc1ccccc1C(F)(F)F	0.5	2.0	-1.5	.	18.5	-4.1	.	.
Cc1nc2cc(-c3cccc(F)c3)nn2c(C)c1CCC(=O)NC(C)c1ccc2c(c1)OCCO2 (configuration not stated)	-10.3	0.3	-15.2	-4.4	1.0	45.8*	72.2*	42.1
O=C(Nc1ccccc1)NN(C(=O)CCl)c1ccccc1	69.7*	-0.7	-33.8	.	96.6*	58.1*	67.3*	90.0*	Mdm2 MdmX conf=103.0*
Cc1ccc(-n2nc3c(N4CCC(C(=O)NCc5ccccc5C)CC4)nnc(C)c3c2C)cc1	28.2	-0.3	-15.0	.	2.3	85.4*	20.7	62.1*
CCOC(=O)CSCc1nc(-c2ccc(Cl)cc2)oc1C	2.4	1.8	0.9	11.7	3.7	50.5*	54.1*	44.1
SMILES	CF NFkB block	hiPSC survival	KKLEB tox	PPC-1+TRAIL kill	C8 TRAIL sens	HIF-2a inh	HIF-2a conf	HIF-1a counter	others
CN(C)c1ccc(Nc2nc(N)c3ccccc3n2)cc1	-18.7	-0.7	-62.2*	.	83.9*	47.2*	79.0*	44.8
Cc1ccc(NC(=O)c2cc(N3C(=O)C=CC3=O)ccc2N2CCOCC2)cc1Cl	29.9	0.0	-9.1	23.7	-1.0	47.6*	67.7*	31.4
C#CCOCCOCCOCCNc1nc(N2CCN(C(=O)Cn3cc(CC(C)O)nn3)CC2)nc(N2CCN(C(=O)[C@H]([C@@H](C)CC)n3cc(CCCCN)nn3)CC2)n1 (some centres not stated)	24.6	-0.1	-14.6	.	-8.0	7.7	.	.
CCCn1ncc(CN2CCC(CO)(CC3CCCCO3)CC2)c1C (configuration not stated)	6.6	0.1	-18.3	10.9	6.0	40.0*	4.8	3.5
Cc1cc(C)c(NC(=O)C2=COCCO2)c(C)c1	-2.5	-0.4	-5.3	.	-0.3	-59.8	.	.
CCN1CCN(c2nc(Nc3ccc(NC(C)=O)cc3)nc(Nc3ccc(NC(C)=O)cc3)n2)CC1	-2.4	-0.4	0.0	28.4	0.3	67.7*	-5.4	9.3
CCCCS(=O)(=O)/C=C\C=C/S(=O)(=O)CCCC	83.9*	6.0	-70.8*	32.6	44.8	93.3*	.	.	Mdm2 MdmX conf=102.5*
Cc1ccc(NC(=O)CCC(=O)NNC(=S)Nc2ccccc2)c(C)c1	5.1	0.4	5.6	4.7	-13.0	17.2	.	.
COc1ccc(-n2nc3c(N4CCC(C(=O)NCc5cccc(C)c5)CC4)nnc(C)c3c2C)cc1	-23.0	-0.5	-27.6	.	36.9	67.2*	76.4*	80.1*
CC[C@]1(C(=O)OC)[C@H]2C(=O)N(Cc3ccccc3)C(=O)[C@H]2[C@H]2CN=C(SCc3ccc(C)cc3)N21	-1.5	1.1	7.3	.	5.7	7.0	.	.	Mdm2 MdmX conf=96.7*
NC(=O)c1sc2nc(-c3ccccc3)c3c(c2c1N)CCCC3	-25.7	0.6	6.0	.	1.1	12.6	.	.
NC(=O)CC(NC(=O)c1ccc(Br)cc1)c1ccc(N2CCN(c3ccccn3)CC2)c([N+](=O)[O-])c1 (configuration not stated)	7.5	-2.7	-12.3	-11.2	9.4	-3.9	.	.
